High-throughput results from PubChem.
Compounds with a hit are over-represented: about 2.4% of the library has one in this group of screens.
Pol eta inh: DNA polymerase eta (human) inhibition; Potency, µM (titrated, usually from 114 µM), without a hit: top-dose activity change, negative = inhibition, hits mostly inhibitors; 390,000 tested, 1.2% active; recombinant Pol eta, fluorescent DNA replication assay; also: % is scaled to controls: 0 for no effect and ±100 for the full control effect
Target sequence (Q9Y253 whole entry, looked up): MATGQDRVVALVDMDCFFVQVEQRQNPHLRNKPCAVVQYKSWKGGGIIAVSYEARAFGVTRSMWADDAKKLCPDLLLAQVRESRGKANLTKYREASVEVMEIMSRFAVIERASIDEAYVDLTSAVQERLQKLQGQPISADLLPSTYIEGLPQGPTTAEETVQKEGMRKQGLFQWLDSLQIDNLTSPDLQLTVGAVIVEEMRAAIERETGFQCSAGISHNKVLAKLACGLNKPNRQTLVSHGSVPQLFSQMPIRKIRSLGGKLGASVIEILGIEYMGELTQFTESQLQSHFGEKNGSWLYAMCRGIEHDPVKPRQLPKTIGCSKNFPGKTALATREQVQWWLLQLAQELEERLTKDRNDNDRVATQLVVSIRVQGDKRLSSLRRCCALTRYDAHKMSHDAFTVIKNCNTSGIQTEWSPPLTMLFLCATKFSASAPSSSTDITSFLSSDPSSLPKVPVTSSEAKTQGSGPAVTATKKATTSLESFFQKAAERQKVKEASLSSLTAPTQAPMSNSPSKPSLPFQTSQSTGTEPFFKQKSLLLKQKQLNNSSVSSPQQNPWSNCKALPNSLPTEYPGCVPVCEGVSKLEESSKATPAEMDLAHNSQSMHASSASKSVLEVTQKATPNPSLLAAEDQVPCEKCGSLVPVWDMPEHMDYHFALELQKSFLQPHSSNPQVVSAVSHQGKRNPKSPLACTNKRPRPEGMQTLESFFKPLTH
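Pol eta at 10 nM preincubated with compounds 15 min at room temperature; reaction started with fluorescent substrate (50 nM final) and read kinetically at 0 and 10 min.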
POLI inh: blocks human DNA polymerase iota activity | Pol iota fluorescent replication assay, 10 min | Potency, µM (top dose mostly 115 µM), for the others: at the highest dose activity, negative = inhibition, most hits filed as inhibitors | 390,000 tested, 1% active
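Fluorescent replication assay read twice, at 0 min and 10 min after adding 50 nM (final) substrate. Enzyme (10 nM) and compounds were first incubated 15 min at room temperature; enzyme-free buffer wells were negative controls.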
Pol kappa inh: inhibitors of human DNA polymerase kappa | Q9UBT6 | purified Pol kappa, fluorescent DNA synthesis assay, 10 min | Potency, µM (top dose mostly 107 µM), inactives show at the top dose activity, negative = inhibition, most hits filed as inhibitors | 400,000 tested, 0.53% active; also: % is scaled to controls: 0 for no effect and ±100 for the full control effect
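Here, compound and 10 nM enzyme are combined for 15 min at room temperature; adding 50 nM substrate (final) starts DNA synthesis, tracked by fluorescence at 0 and 10 min against buffer-only wells.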
TDP1 inh: blocks human tyrosyl-DNA phosphodiesterase 1 | Potency, µM (doses to about 130 µM), inactives show at the highest dose activity change, negative = inhibition, usual class: inhibitors | Q9NUW8 | recombinant TDP1, AlphaScreen DNA substrate cleavage | 350,000 tested, 0.28% active; also: % is scaled to controls: 0 for no effect and ±100 for the full control effect; nearly all actives have a fitted effect of over 40% in size
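Signal: AlphaScreen proximity between streptavidin donor and anti-FITC acceptor beads on intact substrate. Reaction: Tdp1 1 nM, substrate 15 nM final, 5 min RT after 15 min compound preincubation.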
Pol beta inh: DNA polymerase beta (human) inhibition; P06746; Pol beta primer extension/strand displacement, fluorescence kinetic; Potency, µM (doses to about 114 µM), for the others: top-dose activity change, negative = inhibition, most hits filed as inhibitors; 340,000 tested, 1.3% active; AID 485314; also: % is scaled to controls: 0 for no effect and ±100 for the full control effect
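Values derive from four-parameter Hill fits of normalized kinetic data: reads at 0 and 10 min following addition of 50 nM substrate to 10 nM Pol beta preincubated 15 min with compound.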
FEN1 inh-1: blocks human flap endonuclease 1. P39748. Recombinant FEN1 flap cleavage, fluorescence, 15 min. Potency, µM (doses to about 114 µM), for the others: top-dose activity change, negative = inhibition, usual class: inhibitors. 390,000 tested, 0.35% active; also: % is scaled to controls: 0 for no effect and ±100 for the full control effect; nearly all actives have a fitted effect of over 65% in size
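Steps: FEN1 (10 nM) dispensed; compound added by pin tool; 15 min at room temperature; substrate added to 50 nM final; reads at 0 min and 15 min; data normalized and fitted (four-parameter Hill).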
FEN1 inh-2: confirmation of human FEN1 inhibitors; Potency, µM, actives largely listed as inhibitors; 880 tested, 79% active; shares compounds with FEN1 inh-1; AID 720498; FEN1 flap cleavage, TAMRA/BHQ2 fluorogenic DNA substrate; also: nearly all actives have a fitted effect of over 60% in size
* hit, by the source's call; [ ] = remark or other dose. Calls follow the shape of the dose curve; as a rule, active = well fitted curve in the direction sought with a large enough effect; inconclusive = small, poorly fitted or top-dose-only effect, or another doubt; inactive = no such curve, though single readings can be large; an effect the other way counts as inactive or inconclusive. Potency is read from the fitted curve at half-maximal effect.

What do the screens show for `O=C(CSc1ccsc1[N+](=O)[O-])NCc1ccccc1`?
Pol eta inh: 79µM*; POLI inh: inconclusive; Pol kappa inh: -25%; TDP1 inh: -8%; Pol beta inh: inconclusive; FEN1 inh-1: -1%; FEN1 inh-2: inconclusive

Results for COc1ccc2c(c1)N(C)/C(=C/c1cccc[n+]1C)S2 ?
Pol eta inh: -15%; POLI inh: inconclusive; Pol kappa inh: -21%; Pol beta inh: 40µM*; FEN1 inh-1: 20µM*; FEN1 inh-2: inconclusive

What do the screens show for `O=C1c2cccc3c(Cl)ccc(c23)C(=O)N1O`?
Pol eta inh: -21%; POLI inh: inconclusive; Pol kappa inh: -12%; TDP1 inh: 22µM*; Pol beta inh: inconclusive; FEN1 inh-1: 0.5µM*; FEN1 inh-2: 1.1*

How did CC(=O)Nc1ccc(N/C=C/C(=O)c2ccco2)cc1 do in these assays?
Pol eta inh: inconclusive; POLI inh: 39%; Pol kappa inh: -10%; TDP1 inh: -7%; Pol beta inh: -10%; FEN1 inh-1: -12%

How did CCc1sc(C(=O)NCCc2ccc(S(N)(=O)=O)cc2)cc1C do in these assays?
Pol eta inh: -7%; POLI inh: inconclusive; Pol kappa inh: -14%; TDP1 inh: 1%; Pol beta inh: 83%; FEN1 inh-1: 3%

Results for Cc1cc2oc3cc(NCCC4CCCN4C)ccc3c(=O)c2cc1C (stereo not given) ?
Pol eta inh: inconclusive; POLI inh: -19%; Pol kappa inh: -4%; FEN1 inh-1: 35µM*; FEN1 inh-2: 34*

How did Cc1ccc2c(c1)N(C)/C(=C/c1cccc[n+]1C)S2 do in these assays?
Pol eta inh: -8%; POLI inh: inconclusive; Pol kappa inh: -18%; Pol beta inh: inconclusive; FEN1 inh-1: inconclusive; FEN1 inh-2: 38*

What do the screens show for `CCC(CC)=NNc1ccc([N+](=O)[O-])cc1[N+](=O)[O-]`?
Pol eta inh: 0%; POLI inh: 10%; Pol kappa inh: -14%; TDP1 inh: -5%; Pol beta inh: 70%; FEN1 inh-1: 16%

Results for CC(C)Cn1c(N)c(C(=O)COC(=O)c2ccc([N+](=O)[O-])o2)c(=O)n(C)c1=O ?
Pol eta inh: inconclusive; POLI inh: 26%; Pol kappa inh: -11%; TDP1 inh: 7%; Pol beta inh: inconclusive; FEN1 inh-1: inconclusive; FEN1 inh-2: 9.5*

How did COc1ccc(-n2c(=O)c3ccc(C(=O)NCc4ccc(C)cc4)cc3n(CC(=O)Nc3ccc(F)cc3)c2=O)cc1 do in these assays?
Pol eta inh: -7%; POLI inh: 14%; Pol kappa inh: -2%; TDP1 inh: 0%; Pol beta inh: -2%; FEN1 inh-1: 16%

Results for Cc1cc(C)nc(/N=C(\N)Nc2ccc3c(c2)OCCO3)n1 ?
Pol eta inh: 3%; POLI inh: 13%; Pol kappa inh: 26%; TDP1 inh: -4%; Pol beta inh: 0%; FEN1 inh-1: 79µM*; FEN1 inh-2: 67*

What do the screens show for `Cc1[nH]c2ccccc2c1/C=C/c1cc[n+](C)cc1`?
Pol eta inh: -13%; POLI inh: -6%; Pol kappa inh: -10%; TDP1 inh: 3%; Pol beta inh: -28%; FEN1 inh-1: inconclusive; FEN1 inh-2: inconclusive

Results for N#CCCN(C(=O)COc1ccc(F)cc1Br)c1ccccc1F ?
Pol eta inh: -6%; POLI inh: 16%; Pol kappa inh: -4%; TDP1 inh: 0%; Pol beta inh: -19%; FEN1 inh-1: 0%

What do the screens show for `O=C(O)c1ccccc1-c1ccccc1C(=O)Nc1ccc(F)cc1`?
Pol eta inh: 7%; POLI inh: 105%; Pol kappa inh: -3%; Pol beta inh: -1%; FEN1 inh-1: 0%

Results for O=C(Nc1cccc(S(=O)(=O)N2CCOCC2)c1)c1cc(S(=O)(=O)N2CCOCC2)c(Cl)cc1Cl ?
Pol eta inh: -11%; POLI inh: inconclusive; Pol kappa inh: -11%; FEN1 inh-1: -1%

What do the screens show for `COc1ccccc1C1c2c(ncn(-c3ccccc3)c2=N)Oc2ccc3ccccc3c21` (stereo not given)?
FEN1 inh-2: 11*

Results for O=C(c1cccs1)N1CCCc2cc(NS(=O)(=O)c3ccc(F)cc3)ccc21 ?
Pol eta inh: -18%; POLI inh: -8%; Pol kappa inh: 1%[60.1 µM]; TDP1 inh: 9%; Pol beta inh: -3%; FEN1 inh-1: 6%

Results for COc1ccccc1Nc1nc(NCCCN(C)C)nc(N)c1[N+](=O)[O-] ?
Pol eta inh: -24%; POLI inh: -21%; Pol kappa inh: -19%; TDP1 inh: -1%; Pol beta inh: 18µM*; FEN1 inh-1: 56µM*; FEN1 inh-2: 60*

What do the screens show for `O=[N+]([O-])c1ccc(N/N=C/c2ccc(O)c(O)c2O)c(S(=O)(=O)N2CCOCC2)c1`?
Pol eta inh: inconclusive; POLI inh: inconclusive; Pol kappa inh: inconclusive; TDP1 inh: 8%; Pol beta inh: inconclusive; FEN1 inh-1: 20µM*; FEN1 inh-2: 34*

How did COc1cc(OC)c(NC2=CC(=O)C(=O)c3ccccc32)cc1Cl do in these assays?
Pol eta inh: inconclusive; POLI inh: 10%; Pol kappa inh: 8%; Pol beta inh: -27%; FEN1 inh-1: -1%

Results for CCc1c(C)sc2nc3c(C(=O)N4CCOCC4)cc(C(=O)c4ccccc4O)cn3c(=O)c12 ?
Pol eta inh: -10%; POLI inh: 51%; Pol kappa inh: -6%; TDP1 inh: 5%; Pol beta inh: 28%; FEN1 inh-1: 4%

How did CC(C)c1ccc(S(=O)(=O)Nc2cc3c(cc2NCc2ccccc2)n(C)c(=O)n3C)cc1 do in these assays?
Pol eta inh: -22%; POLI inh: 7%; Pol kappa inh: -9%; TDP1 inh: 0%[12.3 µM]; Pol beta inh: 0%; FEN1 inh-1: -29%

How did CCOC(=O)c1nc2sc3c(c2c(=O)n1C(C)C(=O)OCC)CCCC3 (stereo not given) do in these assays?
Pol eta inh: -17%; POLI inh: 15%; Pol kappa inh: -14%; TDP1 inh: -9%; Pol beta inh: 25%; FEN1 inh-1: 1%

How did Cc1cc(/C=C2\SC(=S)NC2=O)cc(C)c1O do in these assays?
Pol eta inh: -5%; POLI inh: inconclusive; Pol kappa inh: -4%; TDP1 inh: 9%; Pol beta inh: inconclusive; FEN1 inh-1: -33%

How did COc1ccc(OC)c(/C(O)=C/C(=O)C(=O)Nc2cc(C)cc(C)c2)c1 do in these assays?
Pol eta inh: -4%; POLI inh: inconclusive; Pol kappa inh: -11%; TDP1 inh: 6%; Pol beta inh: 2%; FEN1 inh-1: inconclusive; FEN1 inh-2: 43*
